The first test addresses CLEC9A. Kind of test: pooled miR-30 sensor sort-seq; sequence = guide strand. To be noted: shRNA.
With TTCTCTTGACTGGTGTGCCAAA, the sensor-assay potency score (higher = more potent) was -1.18. For the sequence TAAACAATTCTCTTGACTGGTG, the sensor-assay potency score (higher = more potent) was -0.135. Same read-out and setting: the same measure for TTTGTAGCAGCGTGGAACCTTC: -0.937. On the same count and under the same terms, the same measure for ATAGTAACAACTTTCTCTGTTC: -0.226. In turn, TTGGATGAGTTTTTCTTGCTGC displayed a sensor-assay potency score (higher = more potent) of 0.744. The same measure, in the same setting: the same measure for TTAATCTTCCTCAAGCTGCCAG: 0.401. TCACAAGACAGCATGCTCCTGA gave a sensor-assay potency score (higher = more potent) of 0.87.

The target of a further test is CLN3. Described as above. Conditions: shRNA.
In the case of TGACTCAGGGAAGTGTTCCAGA, the sensor-assay potency score (higher = more potent) was -0.693.

As to AACAATTTGATGACGAGTGTGG, the sensor-assay potency score (higher = more potent) turned out to be 0.272. For ATCGTGATGAGCTGTTGTGGGG, the sensor-assay potency score (higher = more potent) is -0.665.

Regarding CAGAGTTGCAGTCAAATCGTGA, the sensor-assay potency score (higher = more potent) was -1.16.

Take TACAGCATCTGGTACCAGCGGT: the sensor-assay potency score (higher = more potent) was -0.527. The same measure, in the same setting: as for TAGAGACAGAGTTGCAGTCAAA, the figure is -1.26; as for AAGTAAACTACGACCAAGGGAA, -0.0602; as for TGGTACAGCATCTGGTACCAGC, -1.94.

TCAAATCGTGATGAGCTGTTGT displayed a sensor-assay potency score (higher = more potent) of 0.182.

In the case of TTTCCCGATGTCCTCTTGTGGC, the sensor-assay potency score (higher = more potent) is -1.44. As to TCGTGATGAGCTGTTGTGGGGG, the sensor-assay potency score (higher = more potent) was -0.528.

Regarding AATCGTGATGAGCTGTTGTGGG, the sensor-assay potency score (higher = more potent) was -0.0059.

Consider TTGCAGTCAAATCGTGATGAGC, for which the sensor-assay potency score (higher = more potent) is -1.19. AATCCCACTGACGAGAACCCGG: the sensor-assay potency score (higher = more potent) was -0.766. Same read-out and setting: the same measure for TTGTGGAAGGTGTTCACGTAGG: -0.371; for AAATCGTGATGAGCTGTTGTGG: -0.817; for AAGACCACACCACACAGGCTGG: -1.35. GTGAGCAACAAGAAATAGCTGG: the sensor-assay potency score (higher = more potent) was -0.754.

With TGGTCCAACAGAGGGAGCCGGG, the sensor-assay potency score (higher = more potent) was -1.78. Still for that read-out and setting: as for TGAGCAACAAGAAATAGCTGGC, the figure is 0.625; as for TTGAACACTGTCCACCTTTCCC, -0.845; as for AACACTGTCCACCTTTCCCGAA, -1.44.

For the sequence TCTGCCAGCAGGAACACCAGGT, the sensor-assay potency score (higher = more potent) worked out at 0.0628. Same read-out and setting: the same measure for TTGTGGCTAAGGATGTCGTGGG: -0.303.

The target of another test is CLN5. The test is described as above. To be noted: shRNA.
Sequence TGTTTGTGCACAATCACTGCAT had a sensor-assay potency score (higher = more potent) of 0.594. Take ATGTTCTTGAACTCTGCTCCAA: the sensor-assay potency score (higher = more potent) was -1.05. The same measure, in the same setting: the same measure for TAGCTTGACAATAAGGATCAGG: -0.401; for TCTATGTTCTTGAACTCTGCTC: 0.0222; for TTTGGTTGAACATGTTTCCTGA: 0.362. Regarding TAGTTGGTTTCTATGTTCTTGA, the sensor-assay potency score (higher = more potent) was -0.69. On the same count and under the same terms, the same measure for TGTTCTTGAACTCTGCTCCAAA: -0.828; for TTTAACTTTATGCACCAAGGAA: -0.689; for TAATATGCAGCAATTCTGCTGA: 0.18.

The record behind these values is the OligoGym collection.
Also: reference of the scale not given here.
